Among all 420,000 compounds or so, about 50,000 (12%) were called active. Another 26% or so got no clear call; they are omitted. The sample as a whole holds a higher share of actives than the screen did. A number with no mark means an inactive call. The call rests on the fitted dose curve; in most records, active means well fitted inhibition curve with a large enough effect; inconclusive means small, poorly fitted or top-dose-only effect; inactive means flat fitted curve, though single readings scatter.
assay: qHTS for Inhibitors of human tyrosyl-DNA phosphodiesterase 1 (TDP1): qHTS in cells in presence of CPT; details: chicken DT40 Tdp1-/-;hTDP1 cells + 20 nM CPT, ATP luminescence, 48 h; series mostly up to 46.2 µM; activity change, negative = growth inhibition: at the top concentration; further: nearly all actives have a fitted effect of over 55% in size
Procedure, shortened: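 Chicken DT40 Tdp1-/- cells stably complemented with human TDP1 were seeded at 400 cells/well in medium containing 20 nM camptothecin, exposed to pin-transferred compounds, and grown at 37 °C for at least 48 hr. Viability was read as ATP luminescence.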
On the % scale 0 is the no-effect control and ±100 the full control effect; potency means the concentration at half of the fitted maximal effect.

SMILES	activity change, negative = growth inhibition	Potency
CC1O[C@@H](OC2C(O)C(C)O[C@H](OC(=O)[C@]34CCC(C)(C)C[C@H]3C3=CCC5[C@@]6(C)CC(O)C(O[C@@H]7OC(CO)C(O)[C@@H](O)[C@@H]7O)[C@@](C)(C(=O)O)C6CC[C@@]5(C)[C@]3(CO)CC4)C2O[C@H]2OC(C)[C@@H](O[C@@H]3OCC(O[C@@H]4OC(CO)C(O)[C@H](O)C4O)[C@@H](O)[C@@H]3O)[C@H](O)C2O)C(O)C(O)C1O (stereo partly specified)	11.8%	–
O=C1/C(=C/c2ccc3c(c2)OCO3)Oc2cc(OCC(=O)N3CC(O)C[C@H]3C(=O)O)ccc21 (stereo partly specified)	-3.66%	–
CN(Cc1nc2ccccc2s1)C(=O)c1ccc(F)cc1	-8.72%	–
COc1ccc2c(c1)C(C)=CC(C)(C)N2C(=O)CNCc1ccc2c(c1)OCO2	–	20.6 µM (active)
CCOc1ccc(NC(=O)CSc2ncnc3c2sc2ccccc23)cc1	-0.672%	–
COc1ccccc1CCCNC(=O)C1CCC(=O)N(CCN2CCOCC2)C1 (stereo unspecified)	1.18%	–
COc1cc2nc(N3CCCN(C)CC3)nc(NC(C)C)c2cc1OC	–	12.6 µM (active)
O=C(Nc1ccc(OCCO)cc1)c1csc([C@H]2C[C@H](O)[C@@H](CO)O2)n1	-18%	–
CCOc1cc(C(=O)Nc2ccc(S(=O)(=O)Nc3cnc4ccccc4n3)cc2)cc(OCC)c1OCC	-5.96%	–
Cc1csc(=O)n1CCC(=O)OCC(=O)NNC(=O)c1ccc(Br)cc1	3.49%	–
O=C(NCc1ccccc1Cl)C1CCC(CNc2c(N3CCCCC3)c(=O)c2=O)CC1 (stereo unspecified)	-0.925%	–
CC(C)Cn1cnc2c1c(=O)n(CC(=O)NN)c(=O)n2Cc1ccccc1	–	inactive
O=C(Cc1ccc(S(=O)(=O)N2CCOCC2)s1)Nc1ccc(Br)c(C(F)(F)F)c1	–	14.6 µM (active)
C=CC[n+]1c(-c2ccc(C)cc2)csc1NNC(=O)Nc1ccccc1	–	10.3 µM (active)
OC(c1ccc(Cl)c(F)c1)c1ncc(-c2ccccc2Cl)[nH]1 (stereo unspecified)	-20.4%	–
O=c1onc(-c2c(F)cccc2F)n1-c1ccccc1Cl	-18.9%	–
O=C(c1cc(-c2ccc(Cl)s2)nc2ccccc12)N1CCOCC1	-5.37%	–
COc1ccc(NC(=O)CN(C)C(=O)c2cc(C3CC3)nn2-c2ccccc2)cc1	-20.1%	–
COc1ccc(CCNC(=O)COC(=O)Cc2cc(OC)c(OC)c(OC)c2)cc1	-2.97%	–
O=C(NCc1ccco1)c1cccc(-c2ccc3nncn3c2)c1	-0.594%	–
Cc1ccc(NC(=O)c2cc(-c3ccccc3O)n[nH]2)cc1C	-22%	–
c1csc(-c2cn3c(n2)SCC3)c1	1.97%	–

SMILES	activity change, negative = growth inhibition	Potency
CN(C)C(=O)CCc1ccc2c3c([nH]c2c1)[C@]1(CCc2ccccc2)[C@@H](C(=O)N2CCCCC2)C[C@H](CC(=O)NCCC2=CCCCC2)C(=O)N1CC3	–	8.2 µM (active)
Cc1ccc(N2C(=O)CC(NCc3ccc4c(c3)OCO4)C2=O)cc1Cl (stereo unspecified)	2.01%	–
COc1cc(NC(=S)NNC(=O)CC(C)C)c(OC)cc1Cl	-18.9%	–
COc1ccc(CNC(=O)COC(=O)c2sccc2C)cc1OC	-16.2%	–
Cc1ccc(C(=O)Nc2cccc(-c3nc(CNC(=O)c4ccccc4-n4cccn4)c(C)o3)c2)s1	-16.4% [at 9.04 µM]	–
COc1ccc(-n2nnnc2CNC(=O)c2ccc3ccccc3c2)cc1	-13.1%	–
CC(C)c1ccc(NC(=O)c2ccc3c(O)c(S(=O)(=O)c4ccccc4)c(=O)[nH]c3c2)cc1	7.95%	–
NC(=O)Cn1nc([N+](=O)[O-])nc1Oc1ccc(Br)cc1	-25.2%	–
O=C(Cn1c(=O)n(Cc2ccco2)c(=O)c2ccccc21)NCC1CCCO1 (stereo unspecified)	-6.65%	–
COc1ccccc1Oc1ccc(N2CC(C(=O)OCC(=O)c3ccc(F)cc3)CC2=O)cc1 (stereo unspecified)	-3.16%	–
C=CCNC(=S)NNc1ncnc2sc3c(c12)CC(C)(C)OC3	–	4.61 µM (active)
Cc1ccc(Cn2c(CCCNC(=O)C3CCCCC3)nc3ccccc32)cc1	–	16.4 µM (active)
Cc1ccc(S(=O)(=O)CC(=O)NC(C)c2ccccc2)cc1 (stereo unspecified)	8.16%	–
S=c1[nH]nc(-c2ccncc2)n1/N=C/c1ccccc1Cl	2%	–
COc1ccc(C2NC(=S)NC3=C2CCc2ccccc23)cc1OC (stereo unspecified)	-8.49%	–
Cc1ccc(S(=O)(=O)N/N=C(\c2ccccc2)C2CC2)cc1	-15.3%	–
Cn1c(=O)c2c(n3c4ccccc4nc13)NC(=O)CC2c1cccc(Cl)c1 (stereo unspecified)	-18.7%	–
Cc1ccc(Cn2cc(CN3CC(N4CCN(C)CC4)CS3(=O)=O)nn2)cc1 (stereo unspecified)	-11.1%	–
Cc1ccc(NC(=O)c2oc(=O)c3ccccc3c2-c2ccccc2)c(C)c1	–	23.1 µM (active)
Cc1nnc(NC(=O)Cn2c(=O)sc3ccccc32)s1	9.47%	–
COc1ccc(C2NC(=O)C(=O)/C2=C(\O)c2ccc(Cl)cc2)cc1OC (stereo unspecified)	1.92%	–
Oc1ccc(-c2nnc(Nc3ccccc3)c3ccccc23)cc1	-4.05%	–

SMILES	activity change, negative = growth inhibition	Potency
Cc1cccn2c(=O)c3cc(C#N)c(=NC(=O)c4cccnc4)n(CC4CCCO4)c3nc12 (stereo unspecified)	-2.32%	–
Cc1cccc(-n2ncc(Cl)c(Cl)c2=O)c1	–	5.17 µM (active)
Cc1cccc(C)c1NC(=O)CNC(=O)c1c(C)nn(-c2ccccc2)c1C	-8.65%	–
O=C1Nc2cc(Cl)c(Cl)cc2N(O)N1c1cc(Cl)cc(Cl)c1	-23%	–
CSc1ncc(Cl)c(C(=O)Nc2cc(C)ccc2C)n1	-2.22%	–
COc1ccc(CCNS(=O)(=O)c2cn(C)nc2C)cc1	-18.1%	–
N#Cc1ccc(OCC(=O)Nc2nc(-c3ccccn3)cs2)cc1	–	1.64 µM (active)
CCN(C(=O)CSc1nc(N)cc(=O)[nH]1)C1CCS(=O)(=O)C1 (stereo unspecified)	-3.6%	–
O=c1c(CCc2ccccc2)nc2cncnc2n1C1CC1	2.45%	–
COC(=O)[C@H]1C[C@H](OC(=O)NCc2ccccc2)[C@@]2(O)CN(S(=O)(=O)c3ccc(C)cc3)CC2[C@H]1C(=O)OC (stereo partly specified)	-28.5%	–
C[n+]1ccc(/C=C/c2c[nH]c3ccccc23)cc1	–	1.03 µM (active)
COc1cc(=O)n2c(c1C(=O)NC(C)c1ccco1)CCN(C(=O)c1cn3ccc(C)cc3n1)CC2 (stereo unspecified)	3.27%	–
CC(=O)NC(Cc1c[nH]c2ccccc12)C(=O)NCCc1ccccc1 (stereo unspecified)	-18.1%	–
O=C(CCc1ccccc1)Nc1ncc([N+](=O)[O-])s1	–	20.6 µM (active)
COc1cccc(C2C(C(=O)Nc3ccc(C)cc3C)=C(C)Nc3c(C(=O)Nc4ccccc4)cnn32)c1 (stereo unspecified)	-11.3%	–
Cc1cccc(Cn2cnc3c(N)c(C)c(C)cc32)c1	-21.5%	–
C[C@H]1CN([C@@H](C)CO)C(=O)c2cc(-c3cccc(F)c3)cnc2O[C@@H]1CN(C)S(C)(=O)=O	4.29%	–
CCOC(=O)N1CCC(Nc2c(NCCN3CCN(c4cccc(Cl)c4)CC3)c(=O)c2=O)CC1	-3.1%	–
O=C(NCCCN1CCOCC1)c1cc(-c2ccccc2F)no1	-15%	–
O=C(COc1ccccc1F)OCc1cc(=O)n2nc(C3CCCCC3)sc2n1	-2.79%	–
COc1ccc(-c2ccc(CCC(=O)O)n2-c2ccc(O)cc2)cc1	-13.8%	–
Cc1ccc(S(=O)(=O)N2CCC(C)CC2)cc1C(=O)NCc1ccccn1	-5.04%	–
